High-throughput results: PubChem, National Center for Advancing Translational Sciences (NCATS)
IMPase inh: qHTS Assay for Identifying the Cell-Membrane Permeable IMPase Inhibitors | Inositol monophosphatase 1 (Rattus norvegicus), P97697 | CHO-M1 cells, IP1 accumulation, HTRF TR-FRET ratio | inhibition (IP1 accumulation), % at 46.1 µM | 120,000 tested, under 10 active | AID 901, 2007; active means well fitted curve in the direction sought with a large enough effect in the signal ratio, not every such curve was filed as active; inconclusive means small, poorly fitted or top-dose-only effect, or a change in a side signal; inactive means no such curve, though single readings can be large or run the other way; the % refers to the signal ratio;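 further: cells stimulated with carbachol in lithium chloride buffer; higher means more IMPase inhibition seen as more IP1 and lower FRET ratio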
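Cellular IMPase inhibition is scored as a rise in cytosolic IP1, detected by competitive TR-FRET between d2-labelled IP1 and a europium anti-IP1 antibody. M1-expressing CHO cells were stimulated with carbachol for 30 min at 37C, with lithium (50 mM LiCl) present in the buffer.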
ALDH1A1 block: qHTS Assay for Inhibitors of Aldehyde Dehydrogenase 1 (ALDH1A1). Aldehyde dehydrogenase 1A1 (Homo sapiens), P00352. Purified ALDH1A1, NADH fluorescence, propionaldehyde substrate. Potency, µM (highest dose often 75.3 µM), hits mostly inhibitors. 7.3% of 220,000 active. AID 1030, 2008; active means well fitted inhibition curve with a large enough effect, not every such curve was filed as active; inconclusive means small, poorly fitted or top-dose-only effect, or another doubt; inactive means no such curve, though single readings can be large or run the other way
Target sequence (P00352 whole entry, looked up): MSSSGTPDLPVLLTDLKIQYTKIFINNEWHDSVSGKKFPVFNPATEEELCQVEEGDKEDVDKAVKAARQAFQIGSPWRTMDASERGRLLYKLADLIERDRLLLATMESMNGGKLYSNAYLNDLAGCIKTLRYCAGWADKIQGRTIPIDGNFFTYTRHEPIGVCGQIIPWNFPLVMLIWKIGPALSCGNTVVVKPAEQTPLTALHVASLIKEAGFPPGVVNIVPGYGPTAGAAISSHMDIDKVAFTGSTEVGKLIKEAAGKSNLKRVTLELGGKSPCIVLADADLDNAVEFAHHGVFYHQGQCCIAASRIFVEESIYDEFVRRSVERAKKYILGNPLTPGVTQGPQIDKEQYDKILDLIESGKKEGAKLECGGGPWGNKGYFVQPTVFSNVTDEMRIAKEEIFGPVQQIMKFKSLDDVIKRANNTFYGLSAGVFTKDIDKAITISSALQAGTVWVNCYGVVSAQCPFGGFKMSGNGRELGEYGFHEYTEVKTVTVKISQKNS
IMPase Li cell: qHTS Assay for Identifying the Cell-Membrane Permeable IMPase Inhibitors: Potentiation with Lithium. AID 1457, 2008. 0.35% of 210,000 active. Potency, µM (doses to about 59.4 µM), most hits filed as inhibitors. CHO-M1 cells, IP1 TR-FRET (IP-One), carbachol + lithium;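 further: IP1 builds up when IMPase is blocked and the TR-FRET signal falls; nearly all actives have a fitted effect of over 50% in size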
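Steps: plate 2000 CHO-M1 cells per well and culture 16–30 h; add compound and lithium; incubate 30 min, 37C; add d2-IP1 tracer and Eu cryptate anti-IP1 antibody in lysis buffer; read after 10 min at room temperature.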
HPGD block: qHTS Assay for Inhibitors of HPGD (15-Hydroxyprostaglandin Dehydrogenase); 15-hydroxyprostaglandin dehydrogenase [NAD(+)] (Homo sapiens), P15428; purified HPGD, NADH fluorescence kinetic, PGE2 substrate; Potency, µM, hits mostly inhibitors; 4.3% of 150,000 active; AID 894, 2007; active means well fitted inhibition curve with a large enough effect, not every such curve was filed as active; inconclusive means small, poorly fitted or top-dose-only effect, or another doubt; inactive means no such curve, though single readings can be large or run the other way
Target sequence (P15428 whole entry, looked up): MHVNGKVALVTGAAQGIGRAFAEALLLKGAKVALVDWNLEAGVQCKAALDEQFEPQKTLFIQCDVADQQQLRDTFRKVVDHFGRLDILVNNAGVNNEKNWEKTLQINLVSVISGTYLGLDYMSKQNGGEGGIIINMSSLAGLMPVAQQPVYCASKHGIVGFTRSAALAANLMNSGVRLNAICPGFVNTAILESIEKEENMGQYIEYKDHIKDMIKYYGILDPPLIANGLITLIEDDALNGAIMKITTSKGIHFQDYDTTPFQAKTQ
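20 nM HPGD preincubated 15 min at room temperature with compound in 50 mM Tris-HCl pH 8, 0.01% Tween 20. Started with 1 mM NAD+ and 30 uM prostaglandin E2; NADH fluorescence (360/450 nm) read 5 times over 30-s intervals, last minus first.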
ALOX12 inhib: qHTS Assay for Inhibitors of 12-hLO (12-human lipoxygenase); Potency, µM (highest dose often 57.1 µM), hits mostly inhibitors; purified 12-hLO, xylenol orange hydroperoxide absorbance; 0.12% of 150,000 active; AID 1452, 2008; further: nearly all actives have a fitted effect of over 55% in size
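Purified human 12hLO (150 nM), preincubated 15 min with compound, then 40 uM arachidonic acid for 30 min, room temperature, Hepes pH 7.0 with 0.01% Triton X-100. Hydroperoxide detected by ferrous iron/xylenol orange; 573/405 nm absorbance ratio gives reaction progress.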
PNC assembly inh: High Content Assay for Compounds that inhibit the Assembly of the Perinucleolar Compartment | PC3M PTB-GFP, PNC prevalence imaging, 16 h; active compounds read low | activity change (PNC), negative = inhibition, % at 10 µM | 3.1% of 140,000 active;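 active means readout at or below -70, meaning at least 70% loss of cells showing the perinucleolar compartment, a nuclear body marking cancer cells; inconclusive means readout between -30 and a set limit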
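Read-out is percentage of cells bearing a perinucleolar compartment, from automated 20x imaging of fixed, Hoechst-stained PC3M PTB-GFP cells. Cells were seeded 4 h, then exposed 16 h to compound (23 nl of library stock) in duplicate plates.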
Numbers stand for hits; . = inactive; ? = inconclusive; / = no result given; [ ] = remark or other dose. Rows were chosen to be rich in hits. Some 11% of all compounds tested hit in one or more screens of this group. Unless noted, the call rests on the fitted dose curve; in most records, active means well fitted curve in the direction sought with a large enough effect; inconclusive means small, poorly fitted or top-dose-only effect, or another doubt; inactive means no such curve, though single readings can be large; an effect the other way counts as inactive or inconclusive.

SMILES	IMPase inh	ALDH1A1 block	IMPase Li cell	HPGD block	ALOX12 inhib	PNC assembly inh
Cn1c(=S)c2[nH]c(SCc3cccnc3)nc2n(C)c1=O	/	?	.	3.98µM	.[11.4 µM]	/
Cc1ccc(OCC(=O)N(Cc2ccc(N(C)C)cc2)C2CCS(=O)(=O)C2)cc1 (stereo unspecified)	.	18µM	.	.	.	.
C[C@@H](N1CCOCC1)[C@@](O)(c1ccccc1)c1ccccn1	/	.[13.5 µM]	.	.	.[11.4 µM]	/
O=C(NC1(O)C(=O)c2ccccc2C1=O)c1ccccc1	.	1.41µM	.	.	.	.
Cc1[nH]c2ccc(-c3nnc(SCC(=O)NCc4ccco4)n3Cc3ccccc3)cc2c1C	.	32µM	.	16µM	.	.
O=C(COC(=O)Cc1ccc(S(=O)(=O)N2CCOCC2)s1)Nc1ccc2c(c1)OCO2	.	20µM	.	.	.	.
CC12CCC(C(=O)NCc3ccccc3)(OC1=O)C2(C)C (stereo unspecified)	.	.	.	.	.	.
Cn1c(=O)c2[nH]c(Nc3ccccc3)nc2n(C)c1=O	.	.	.	.	.	-100
Cc1ccccc1C(=O)NC(=S)NCCc1ccccc1	/	11µM	.	.	?	.
COc1cc(/C=N/n2c(SC)nnc(C(C)(C)C)c2=O)ccc1O	.	.	/	/	.	.
Cc1ccc2nc(NC(=O)CSCc3ccccc3)sc2c1	.	.	.	.	.	.
Cc1cccc(C)c1NC(=S)NC1CCCCC1	.	.	/	/	?	.
O=C(c1cc2c(s1)CCCCC2)N1CCN(c2ncccn2)CC1	.	14µM	.	.	.	.
COc1ccc(-n2cccc2C=O)cc1	/	11.2µM	.	.	.	.
Oc1ccc(-c2n[nH]c(=S)n2-c2ccc3c(c2)OCCO3)c(O)c1	/	?	.	14µM	.	.
CN(CC(=O)Nc1cc([N+](=O)[O-])ccc1Cl)Cc1ccc(Br)cc1	.	10µM	.	.	.	?
Cc1cccc(Nc2ncnc3c2cnn3Cc2ccccc2)c1	/	22µM	.	/	/	/
CN1C(=O)CC(C(=O)O)SC1=Nc1cc(Cl)cc(Cl)c1 (stereo unspecified)	/	.	.	.	.	-86.9
Nc1cc2c(cc1O)CCCC2	/	2.2µM	.	/	/	/
Cc1onc(-c2c(Cl)cccc2Cl)c1C(=O)NC(=S)Nc1sc2c(c1C(N)=O)CCC(C)C2 (stereo unspecified)	.	18.9µM	.	.	.	.
Clc1ccc(CSc2ncn[nH]2)cc1	.	.	.	.	.	.
Cc1ccccc1N1CCN(Cc2nc(Cc3ccccc3)no2)CC1	/	.	.	/	/	/
Cc1cccc(NC(=O)c2ccccc2NC(=O)C2CCCCC2)c1C	.	?	.	2.5µM	.	.
Cc1noc(C)c1COc1ccc(C(=O)OCc2nnc(-c3ccc(Cl)cc3)o2)cc1	.	.	/	/	.	-84
CC(NC(=O)c1ccc(Br)cc1)c1ccccc1 (stereo unspecified)	/	11µM	.	.	.	.
SMILES	IMPase inh	ALDH1A1 block	IMPase Li cell	HPGD block	ALOX12 inhib	PNC assembly inh
COC(=O)c1cc(C(=O)OC)[nH]n1	/	.	.	/	/	/
O=c1c(-c2ccnn2-c2ccc(F)cc2)cnc2n1CCS2	?	.	.	.	.	.
CC(=O)OCC(=O)c1ccc2ccn(C(C)=O)c2c1	.	?	.	?	.	-100.0
CCCCn1c(SCC(=O)NCc2ccco2)nnc1-c1ccoc1C	.	.	.	.	.	.
COc1cc(OC)c(OC)cc1/C=N/Nc1nc2ccccc2[nH]1	/	.	/	/	/	/
CCOC(=O)c1ccc2c(c1)[nH]c(=S)n2CC	/	25µM	.	/	/	/
O=C(NCc1ccc(Cl)cc1)C(=O)Nc1cccc(Br)c1	.	/	/	/	/	/
CCOC(=O)CSC1=C(C#N)C(c2sccc2C)C(C(C)=O)=C(C)N1 (stereo unspecified)	.	22µM	.	.	.	.
CNc1ccc(Br)cc(C(=O)/C=C/c2ccc(Cl)cc2Cl)c1=O	/	?	.	/	/	/
Cc1cccc2cc3ccc4ccccc4c3cc12	/	?	.	?	.[11.4 µM]	/
CC(C)OC(=O)/C(C#N)=C/c1ccc(-c2ccc(Cl)c(Cl)c2)o1	.	/	/	/	/	/
CCN(CC)CCCNc1cc(C)nc2cc(-c3cccs3)nn12	/	?	.	/	/	/
O=C(CN1C(=O)C2C3CCC(C3)C2C1=O)NCc1ccco1 (stereo unspecified)	/	.	.	/	/	/
O=C(/C=C/c1ccco1)N1CCN(c2ccccc2)CC1	/	?	.	.	.	?
Cc1ccc(S(=O)(=O)N2CCOCC2)cc1NC(=O)COC(=O)CNC(=O)c1ccc(C(C)(C)C)cc1	/	7.9µM	.	.	.	.
COCCCNC(=O)c1ccccc1SC	.	.	.	31.6µM	.	-106.6
O=C1NNC(=O)C2C3C=CC(C4CC34)C12 (stereo unspecified)	.	25.1µM	.	.	.	.
CCCC[C@@H]1C[C@H]1C(NC(=O)Cc1ccccc1)c1ccc(Cl)cc1 (stereo partly specified)	/	.	.	.	.	/
Nc1ncnc2c1ncn2CCCCC(=O)O	/	.[13.5 µM]	.	.	.[11.4 µM]	/
CC(C)c1onc(C(=O)NCCc2ccccc2)c1[N+](=O)[O-]	/	?	.	/	/	/
COc1cccc(NC(=O)N[C@@H](Cc2ccccc2)C(=O)O)c1	?	.	.	.	.	.
O=C(CCSc1nc(-c2ccco2)cc(C(F)(F)F)n1)Nc1cccc(O)c1	.	/	/	/	/	/
Cc1cc(C(=O)CSc2nnc(-c3cccs3)n2Cc2ccccc2)c(C)n1C	.	?	.	.	.	.
CC1CCC(C(=O)O)NC1c1cccc(N2CCCC2=O)c1 (stereo unspecified)	/	.[13.5 µM]	/	/	/	/
